# Values joined by “and” are separate entries in the source; they are usually repeats but may differ in a detail not shown here. Equal entries are not always repeated. A number with no mark means an inactive call. Records with an inconclusive call do not appear. Where a call stands in place of a potency, no number is given. Active and inactive are the calls of the source. Unless noted, calls come from the whole dose curve; as a rule, active = well fitted curve in the direction sought with a large enough effect; inconclusive = small, poorly fitted or top-dose-only effect, or another doubt; inactive = no such curve, though single readings can be large; an effect the other way counts as inactive or inconclusive.
# Assays:
# [1] = target: Tumor necrosis factor (Homo sapiens) (UniProt P01375); assay: qHTS assay to identify small molecules that stimulate Tumor Necrosis Factor-alpha (TNF-alpha) secretion (AID 651757; active = well fitted curve in the direction sought with a large enough effect in the signal ratio; the % refers to the signal ratio)
# Procedure, shortened: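 Secreted TNF-alpha quantified by TR-FRET sandwich of two labeled anti-TNF-alpha antibodies, incubated 3 hr at room temperature. Preceded by 17 hr, 37 C compound treatment of THP-1 cells at 3000 cells/well.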
# [2] = qHTS assay for environmental chemicals that activate the Aryl hydrocarbon Receptor (AhR) signaling pathway (AID 651777); conditions: 1A2-DRE human hepatoma cells, luciferase, 24 h; hits give high values; note: nearly all actives have a fitted effect of over 15% in size
# Procedure, shortened: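 Measured luciferase activity, read 30 min after One-Glo addition at room temperature, from human hepatoma cells bearing a dioxin response element–CYP1A2 promoter reporter and exposed to compound for 24 hr at 37 C.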
# [3] = target: Peroxisome proliferator-activated receptor alpha (Homo sapiens) (UniProt Q07869); assay: qHTS assay for small molecule agonists of the peroxisome proliferator-activated receptor alpha (PPARalpha) signaling pathway (AID 651778); conditions: PathHunter PPARalpha complementation, chemiluminescence, 6 h; hits give high values
# Procedure, shortened: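 Enzyme-fragment complementation assay in which ligand-bound PPARalpha translocates and forms an active enzyme that generates chemiluminescence. Cells were plated overnight, exposed to compound for 6 hr at 37 C, and then given detection reagent for 60 min at room temperature.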
# [4] = target: Nuclear receptor ROR-gamma (Homo sapiens) (UniProt P51449); assay: qHTS assay for small molecule antagonists of the retinoid-related orphan receptor gamma (ROR-gamma) signaling pathway (AID 651802);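 note: luciferase reporter luminescence driven by ROR response element; nearly all actives have a fitted effect of over 60% in size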
# Text: National Center for Advancing Translational Sciences [NCATS]
# NIH Chemical Genomics Center [NCGC]
# National Institutes of Environmental Health Sciences [NIEHS]
# National Toxicology Program [NTP]
# Nuclear steroid hormone receptors are involved in many biological processes including inflammatory responses, cell proliferation, and apoptosis. Environmental factors or compounds disrupting these nuclear receptor pathways and gene expression may promote susceptibility to immunotoxicants and autoimmune diseases. One important group of these expression factors are the retinoid-related orphan receptors. […]
# The CHO cell-based assay utilizes a TET-inducible ROR expression factor and ROR response element-LUC reporter gene. Reporter activity was induced using doxycycline and measured after 16hr incubation. Luminescence was read using Viewlux (PerkinElmer), where a decrease in reporter activity would show a decrease in luminescence.
# 1,000 cells in 4 uL/well were dispensed into white wall/solid bottom 1536-well plates using a Multidrop Combi (Thermo Scientific) dispenser. […] After 16hr incubation at 37C and 5% CO2, 5uL one-glo (promega) was added to each plate and following 30 min incubation at room temperature, luminescence was quantified on a ViewLux (PerkinElmer) plate reader.
# [5] = target: Tyrosine-protein kinase Yes (Homo sapiens) (UniProt P07947); assay: qHTS for small molecule inhibitors of Yes1 kinase: Primary Screen (AID 686947); note: nearly all actives have a fitted effect of over 60% in size; note: potency is the fitted concentration of half-maximal effect
# Procedure, shortened: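 ADP-Glo luminescence reports ADP formed by 4 nM Yes1 phosphorylating poly(E4Y) (0.3 mg/mL) with 0.1 mM ATP for 60 min at room temperature, following 20 min compound preincubation; normalised between DMSO wells with and without enzyme.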
# [6] = qHTS for small molecule inhibitors of Yes1 kinase: Counter Assay (AID 686950);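 note: no kinase present so only ADP-Glo detection of a fixed ADP amount is tested; luminescence from ADP-Glo reporting ADP in a fixed ATP and ADP mixture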
# Procedure, shortened: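 No kinase present; 0.08 mM ATP + 0.02 mM ADP in 50 mM Tris pH 7.5, 10 mM MgCl2, 150 mM NaCl, 1 mM DTT; 20 min compound preincubation, 60 min RT, ADP-Glo luminescence, normalized to ATP/ADP (max) and ATP-only (min).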
# [7] = target: Arylsulfatase A (Homo sapiens) (UniProt P15289); assay: qHTS screen for enhancers of Arylsulfatase A (ASA1): LOPAC Validation Assay (AID 720538); conditions: ASA enzyme activity, LOPAC qHTS enhancer assay; at 57.5 µM (top of the series)
# Procedure, shortened: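 Read-out: fluorescence at Ex=525/Em=598 nm after 1N NaOH final stop. Patient fibroblasts carrying ASA-I179S had 48h compound exposure, then 14h room-temperature pNCS hydrolysis (0.5mM final) in lysis buffer. Signal increase = enhanced activity.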
# [8] = qHTS for compounds that reverse cellular toxicity of Amyloid beta (A-beta) peptide in yeast: LOPAC Validation Assay (AID 720559)
# Procedure, shortened: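 OD600 growth readout after 48 hr at 30 C; A-beta-toxic yeast plus pinned compounds in medium. Normalization: DMSO = negative, equimolar FeCl3 + clioquinol = positive.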
# [9] = qHTS for Activators of Parkin Expression: LOPAC Validation Assay (NLuc Reporter) (AID 720572)
# Procedure, shortened: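 NLuc signal, read 10 min after reagent and following a prior FLuc read, is normalized to DMSO (0) and positive controls (100%). Cells: neuronal Parkin-promoter coincidence reporter line; compounds tested 7-point, 24 h, 37 C, 5% CO2.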
# [10] = qHTS for Activators of Parkin Expression: LOPAC Validation Assay (FLuc Reporter) (AID 720573)
# Text: Parkin is an E3 ubiquitin ligase localized in the cytosol of cells expressed in many tissues, including brain, skeletal muscle, heart and liver tissues. One hour after stress induction by mitochondrial uncouplers (which mimic mitochondria damage by decreasing the mitochondrial inner membrane electrochemical gradient that is used to produce ATP), Parkin translocates from the cytosol to mitochondria in many cultured cell types, including neurons and HeLa cells. Administration of other mitochondrial poisons, such as Paraquat and azide in cells lacking mitochondrial DNA (mtDNA), induces Parkin translocation to mitochondria. […]
# A cell based qHTS in 1536 well format was developed assess modulation of Parkin expression using a neuronal cell line that stably expresses a stably expresses a luminescent coincidence reporter (FLuc and NLuc reporters) behind the Parkin promoter. The LOPAC library is used to validate the assay for quantitative high-throughput screening. […]
# Five microliters (1,500 cells/well) of the Parkin coincidence reporter cells were seeded to 1536 well assay plates (Greiner Catalog # 789173-F) and incubated at 37 C, 5% CO2 for 24 hours. […] The FLuc luminescence signal was obtained using the PerkinElmer ViewLux plate imager and then 2 uL of NanoLuc detection reagent was added to the plates. […]
# Tyrosine-protein kinase Yes (Homo sapiens), sequence (P07947 whole entry, looked up): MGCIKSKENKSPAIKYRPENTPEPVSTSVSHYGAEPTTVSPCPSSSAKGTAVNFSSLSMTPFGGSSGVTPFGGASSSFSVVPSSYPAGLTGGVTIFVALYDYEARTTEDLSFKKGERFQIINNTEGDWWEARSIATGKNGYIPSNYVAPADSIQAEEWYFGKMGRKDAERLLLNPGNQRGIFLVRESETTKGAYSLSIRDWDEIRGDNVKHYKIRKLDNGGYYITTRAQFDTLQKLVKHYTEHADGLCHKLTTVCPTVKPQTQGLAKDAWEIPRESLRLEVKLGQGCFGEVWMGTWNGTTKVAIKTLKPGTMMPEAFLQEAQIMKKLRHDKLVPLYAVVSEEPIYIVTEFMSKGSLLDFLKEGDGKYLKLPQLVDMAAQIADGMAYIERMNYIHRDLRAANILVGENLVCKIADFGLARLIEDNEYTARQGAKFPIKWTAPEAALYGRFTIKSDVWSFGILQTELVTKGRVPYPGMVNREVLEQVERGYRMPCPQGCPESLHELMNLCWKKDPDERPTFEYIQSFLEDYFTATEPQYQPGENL
# Peroxisome proliferator-activated receptor alpha (Homo sapiens), sequence (Q07869 whole entry, looked up, the tested form may be a part): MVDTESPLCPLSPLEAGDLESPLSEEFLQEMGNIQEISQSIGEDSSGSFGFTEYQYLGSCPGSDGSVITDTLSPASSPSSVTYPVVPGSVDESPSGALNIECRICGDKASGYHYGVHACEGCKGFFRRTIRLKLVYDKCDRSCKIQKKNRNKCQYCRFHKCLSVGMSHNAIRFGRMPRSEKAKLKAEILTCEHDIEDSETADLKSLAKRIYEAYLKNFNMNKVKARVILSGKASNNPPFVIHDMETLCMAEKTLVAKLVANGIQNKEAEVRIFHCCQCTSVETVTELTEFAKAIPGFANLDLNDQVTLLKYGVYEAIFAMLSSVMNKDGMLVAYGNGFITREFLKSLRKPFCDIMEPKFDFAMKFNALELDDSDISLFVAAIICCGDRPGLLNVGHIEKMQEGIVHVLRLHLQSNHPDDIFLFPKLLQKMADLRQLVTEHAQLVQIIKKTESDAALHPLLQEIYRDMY
# Nuclear receptor ROR-gamma (Homo sapiens), sequence (P51449 whole entry, looked up): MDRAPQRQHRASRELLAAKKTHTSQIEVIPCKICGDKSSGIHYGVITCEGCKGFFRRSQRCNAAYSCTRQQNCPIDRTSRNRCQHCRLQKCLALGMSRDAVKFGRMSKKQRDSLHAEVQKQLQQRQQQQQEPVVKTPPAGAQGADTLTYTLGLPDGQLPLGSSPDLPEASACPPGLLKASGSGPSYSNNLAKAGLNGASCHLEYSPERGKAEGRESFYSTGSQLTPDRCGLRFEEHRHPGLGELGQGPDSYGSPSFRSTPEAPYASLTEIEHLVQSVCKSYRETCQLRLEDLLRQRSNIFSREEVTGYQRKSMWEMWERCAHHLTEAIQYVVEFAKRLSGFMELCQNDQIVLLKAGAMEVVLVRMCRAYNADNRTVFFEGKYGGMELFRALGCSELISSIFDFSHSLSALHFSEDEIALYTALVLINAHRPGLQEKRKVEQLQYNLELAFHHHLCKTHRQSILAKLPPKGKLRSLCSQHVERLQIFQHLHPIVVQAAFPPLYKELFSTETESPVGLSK
# Tumor necrosis factor (Homo sapiens), sequence (P01375 whole entry, looked up): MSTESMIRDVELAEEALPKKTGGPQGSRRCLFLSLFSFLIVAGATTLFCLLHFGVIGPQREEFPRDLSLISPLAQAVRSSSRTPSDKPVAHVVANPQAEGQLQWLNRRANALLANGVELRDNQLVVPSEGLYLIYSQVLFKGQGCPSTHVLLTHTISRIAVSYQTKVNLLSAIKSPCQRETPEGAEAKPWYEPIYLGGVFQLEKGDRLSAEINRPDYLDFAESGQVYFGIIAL
# Arylsulfatase A (Homo sapiens), sequence (P15289 whole entry, looked up): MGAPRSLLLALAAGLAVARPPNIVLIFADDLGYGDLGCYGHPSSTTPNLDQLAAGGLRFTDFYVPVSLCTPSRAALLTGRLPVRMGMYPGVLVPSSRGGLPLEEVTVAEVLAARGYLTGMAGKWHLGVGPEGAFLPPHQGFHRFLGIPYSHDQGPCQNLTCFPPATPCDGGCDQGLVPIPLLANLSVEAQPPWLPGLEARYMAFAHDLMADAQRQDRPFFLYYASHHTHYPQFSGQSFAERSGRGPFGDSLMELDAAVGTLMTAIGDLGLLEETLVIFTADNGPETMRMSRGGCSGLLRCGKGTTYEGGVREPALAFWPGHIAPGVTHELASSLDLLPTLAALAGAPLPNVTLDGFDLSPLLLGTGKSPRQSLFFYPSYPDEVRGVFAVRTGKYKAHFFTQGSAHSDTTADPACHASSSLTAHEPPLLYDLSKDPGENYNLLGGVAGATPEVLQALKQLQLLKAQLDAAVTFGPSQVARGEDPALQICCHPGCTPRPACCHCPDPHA
structure (smiles),measurement,setting,value
C[C@@H]1C[C@H]2[C@@H]3CCC4=CC(=O)C=C[C@]4(C)[C@@]3(F)[C@@H](O)C[C@]2(C)[C@@]1(O)C(=O)CO,outcome,[1],inactive
same,activation,[2],-0.0369% and 0.315%
same,max response,[3],-0.146% and 1.68%
same,outcome,[4],inactive
CCCCCCCCCCCCCC(=O)N[C@H](CO)[C@H](O)c1ccc([N+](=O)[O-])cc1,Potency,[5],inactive
same,outcome,[6],inactive
CC(O)=C(C#N)C(=O)Nc1ccc(C(F)(F)F)cc1,Potency,[5],inactive
same,outcome,[6],inactive
O=C(Nc1ccc(OC(F)(F)F)cc1)c1sccc1NCc1ccnc2ccccc12,outcome,[6],inactive
CNC(=O)c1cc(Oc2ccc(NC(=O)Nc3ccc(Cl)c(C(F)(F)F)c3)c(F)c2)ccn1,Potency,[5],4.87 µM (active)
same,outcome,[6],inactive
CCc1cc(-c2n[nH]c(C)c2-c2ccc3c(c2)OCCO3)c(O)cc1O,Potency,[5],4.34 µM (active)
same,outcome,[6],inactive
CN(C)CCOc1ccc(-c2nc(-c3ccc4c(c3)CCC4=NO)c(-c3ccncc3)[nH]2)cc1,outcome,[6],inactive
CCCCOCCOc1nc(-c2ccc(C(=O)O)c(F)c2)sc1C,outcome,[6],inactive
COc1ccc(CCN(C)CCCOc2ccc(S(=O)(=O)c3[nH]c4ccccc4c3C(C)C)cc2)cc1OC,Potency,[5],inactive
same,outcome,[6],inactive
COc1cccc(OC)c1-c1cc(C(=O)NC2(C(=O)O)C3CC4CC(C3)CC2C4)nn1-c1ccnc2cc(Cl)ccc12 (configuration not stated),Potency,[5],inactive
same,outcome,[6],inactive
CC(C)n1c(C=C[C@H](O)C[C@H](O)CC(=O)O)c(-c2ccc(F)cc2)c2ccccc21,Potency,[5],inactive
same,outcome,[6],inactive
CN(C)CCN(C)C(=O)c1ccc(NC(=O)Nc2ccc(-c3nc(N4CCOCC4)c4ccn(CC(F)(F)F)c4n3)cc2)cc1,outcome,[6],inactive
CCN(CC)CCCCNc1nc2cc(Cl)c(Cl)cc2nc1-c1ccc(-c2cccs2)s1,outcome,[6],inactive
CC(C)(C)c1[nH]cnc1C=c1[nH]c(=O)c(=Cc2ccccc2)[nH]c1=O,Potency,[5],inactive
same,outcome,[6],inactive
CC(=O)Nc1cccc(-n2c(=O)n(C3CC3)c(=O)c3c(Nc4ccc(I)cc4F)n(C)c(=O)c(C)c32)c1,Potency,[5],inactive
same,outcome,[6],inactive
O=C(O)Cc1cccc(OCCCN(Cc2cccc(C(F)(F)F)c2Cl)CC(c2ccccc2)c2ccccc2)c1,outcome,[6],inactive
CC(C)C[C@@H](C(=O)N[C@H](C(=O)OC1CCCC1)c1ccccc1)[C@H](O)C(=O)NO,Potency,[5],inactive
same,outcome,[6],inactive
CCNC(=O)c1noc(-c2cc(C(C)C)c(O)cc2O)c1-c1ccc(CN2CCOCC2)cc1,outcome,[6],inactive
CC(=O)NCCC(=O)N[C@@H](CCC(N)=O)C(=O)N[C@@H](CO)C(=O)N[C@@H](CCC(N)=O)C(=O)N[C@@H](CCC(N)=O)C(=O)N[C@H](C(=O)N[C@@H](Cc1ccccc1)C(=O)N[C@]1(C)CCCCCCC=CCCC[C@@](C)(C(=O)N[C@@H](CCC(N)=O)C(=O)N[C@@H](CC(N)=O)C(N)=O)NC(=O)[C@H](CC(C)C)NC(=O)[C@H](CC(C)C)NC(=O)[C@@H](CCCNC(=N)N)NC(=O)[C@H](Cc2c[nH]c3ccccc23)NC(=O)[C@H](CC(C)C)NC(=O)[C@H](CC(N)=O)NC1=O)[C@H](C)O,outcome,[6],inactive
Cc1cc2c(cc1C1(c3ccc(C(=O)O)cn3)CC1)C(C)(C)CCC2(C)C,outcome,[6],inactive
CN1C(=O)C(Cc2c[nH]c3ccccc23)NC1=S (configuration not stated),Potency,[5],inactive
same,outcome,[6],inactive
NC(=O)c1ccc(N(C(N)=O)c2c(F)cccc2F)nc1-c1ccc(F)cc1F,Potency,[5],inactive
same,outcome,[6],inactive
Cc1csc(-c2nnc(Nc3ccc(Oc4ncccc4-c4ccnc(N)n4)cc3)c3ccccc23)c1,Potency,[5],inactive
same,outcome,[6],inactive
C[C@H]1O[C@@H](n2cc(F)c(=O)[nH]c2=O)[C@H](O)[C@H]1O,outcome,[7],inactive; inhibitor; fitted 8.4921 uM
same,outcome,[8],inactive
same,outcome,[9],inactive
same,outcome,[10],inactive
C=CCc1cccc(C=NNC(=O)CN2CCN(Cc3ccccc3)CC2)c1O,outcome,[8],inactive
same,outcome,[9],inactive
same,outcome,[10],inactive
OCCn1cc(-c2ccc3c(c2)CCC3=NO)c(-c2ccncc2)n1,Potency,[5],inactive
same,outcome,[6],inactive
CCC(=O)N1CCN(c2ccc(-n3c(=O)ccc4cnc5ccc(-c6cnc7ccccc7c6)cc5c43)cc2C(F)(F)F)CC1,Potency,[5],inactive
same,outcome,[6],inactive
O=C1Nc2ccc(I)cc2C1=Cc1cc(Br)c(O)c(Br)c1,Potency,[5],5.82 µM (active)
same,outcome,[6],inactive

# Reference: PubChem BioAssay (NCATS)
